{
  "source": "PubChem BioAssay (Tox21)",
  "note": "Results filed as inconclusive are left out. Values without a mark were called inactive. The call rests on the fitted dose curve; in most records, active means well fitted cell-killing curve with a large enough effect in the repeat runs; inconclusive means weak or mixed curves, or effect the other way; inactive means no such curve, though single readings can be large or run the other way. On the % scale 0 is the no-effect control and ±100 the full control effect.",
  "data": [
    {"test": "qHTS assay to identify small molecule agonists of the RXR signaling pathway - cell viability counter screen (AID 1159529);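 further: HEK 293T cells carrying an RXR-alpha UAS beta-lactamase reporter; nearly all actives have a fitted effect of over 50% in size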", "conditions": "RXR-alpha-bla HEK293T viability, CellTiter-Glo, 16 h; series mostly up to 76.8 µM; activity change, negative = cytotoxicity: at the top concentration", "how_it_was_run": "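In this parallel viability measure, GeneBLAzer RXR-alpha HEK 293T cells (2% charcoal-stripped FBS) were given a 5 hr preincubation, treated with compounds 16 hr at 37 C, and read by CellTiter-Glo luminescence.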", "values": [
      {"smiles": "CC(=O)c1ccc2ccccc2c1", "activity change, negative = cytotoxicity": "-0.373%"},
      {"smiles": "O=[N+]([O-])c1cncn1CCN1CCOCC1", "activity change, negative = cytotoxicity": "-9.07% [at 35.3 µM]"},
      {"smiles": "CN(C)[C@@H]1C(=O)C(C(=O)NCN2CCCC2)=C(O)[C@@]2(O)C(=O)C3=C(O)c4c(O)cccc4[C@@](C)(O)C3C[C@@H]12", "note": "(stereo partly drawn)", "activity change, negative = cytotoxicity": "-6.11% [at 35.3 µM]"},
      {"smiles": "C[C@H]1[C@H](NC(=O)/C(=N/OC(C)(C)C(=O)O)c2csc(N)n2)C(=O)N1S(=O)(=O)O", "note": "(stereo in doubt)", "activity change, negative = cytotoxicity": "1.41% [at 35.3 µM]"},
      {"smiles": "C1CCC2(CCCCO2)OC1", "activity change, negative = cytotoxicity": "-1.37%"},
      {"smiles": "CCOc1c(N2CCOCC2)cnn(C)c1=O", "activity change, negative = cytotoxicity": "2.96% [at 35.3 µM]"},
      {"smiles": "CC(CC=O)CC(C)(C)C", "note": "(stereo not drawn)", "activity change, negative = cytotoxicity": "-7.03%"},
      {"smiles": "CC1=CCC(O)(C(C)C)CC1", "note": "(stereo not drawn)", "activity change, negative = cytotoxicity": "-1.74%"},
      {"smiles": "O=C(O)CNC(=O)c1ccccc1", "activity change, negative = cytotoxicity": "2.46% [at 35.3 µM]"},
      {"smiles": "Cc1ncc([C@@H](CCCCCCc2ccc3c(n2)NCCC3)CC(=O)O)cn1", "activity change, negative = cytotoxicity": "6.89%"},
      {"smiles": "[Ca+2]", "activity change, negative = cytotoxicity": "-10.6%"},
      {"smiles": "Cc1cccc(C)c1NC(=O)CC12CCCN1CCC2", "activity change, negative = cytotoxicity": "1.98% [at 35.3 µM]"},
      {"smiles": "CCN1C=CN(C)C1C", "note": "(stereo not drawn)", "activity change, negative = cytotoxicity": "7.29%"},
      {"smiles": "CC1CCC(CO)CC1", "note": "(stereo not drawn)", "activity change, negative = cytotoxicity": "7.76%"},
      {"smiles": "CCC(C)(CCCC(C)C)OC(C)=O", "note": "(stereo not drawn)", "activity change, negative = cytotoxicity": "-0.188%"},
      {"smiles": "Nc1ccn([C@@H]2O[C@H](CO)[C@@H](O)C2O)c(=O)n1", "note": "(stereo partly drawn)", "activity change, negative = cytotoxicity": "-0.138%"},
      {"smiles": "O=C1NC(=O)C2CC=CCC12", "note": "(stereo not drawn)", "activity change, negative = cytotoxicity": "-1.22%"},
      {"smiles": "CC1(C)OC[C@@H](COC(=O)CCc2ccc(OC[C@@H](O)CNCCNC(=O)N3CCOCC3)cc2)O1", "activity change, negative = cytotoxicity": "4.44% [at 35.3 µM]"},
      {"smiles": "C[N+]1(C)[C@@H]2CC(OC(=O)[C@H](CO)c3ccccc3)C[C@H]1[C@@H]1O[C@@H]12", "note": "(stereo partly drawn)", "activity change, negative = cytotoxicity": "2.4% [at 35.3 µM]"},
      {"smiles": "CC(C)c1ccc2ncccc2c1", "activity change, negative = cytotoxicity": "1.42%"},
      {"smiles": "CCCCN1C=CN(C)C1", "activity change, negative = cytotoxicity": "-11.3% [at 15.8 µM]"},
      {"smiles": "CCCCOC(=O)CCC(C)=O", "activity change, negative = cytotoxicity": "16.5%"},
      {"smiles": "COc1cc(C(=O)OC(COCCC(C)C)CN2CCOCC2)cc(OC)c1OC", "note": "(stereo not drawn)", "activity change, negative = cytotoxicity": "2.66% [at 35.3 µM]"},
      {"smiles": "O=C(CO)[C@@H](O)[C@H](O)[C@@H](O)CO", "activity change, negative = cytotoxicity": "9.16% [at 35.3 µM]"},
      {"smiles": "CN(C)CCCCCCN(C)C", "activity change, negative = cytotoxicity": "3.13%"},
      {"smiles": "CCCC(=O)O[C@]1(C(=O)CC)CC[C@H]2[C@@H]3CCC4=CC(=O)CC[C@]4(C)[C@H]3[C@@H](O)C[C@@]21C", "activity change, negative = cytotoxicity": "-19.9% [at 35.3 µM]"},
      {"smiles": "C=C(C)C(=O)OCCOCCOCCOCCOC(=O)C(=C)C", "activity change, negative = cytotoxicity": "4.34%"},
      {"smiles": "CC12CCC(C(=O)C1=O)C2(C)C", "note": "(stereo not drawn)", "activity change, negative = cytotoxicity": "11.7%"},
      {"smiles": "O=C(O)Cc1csc(-c2ccc(Cl)cc2)n1", "activity change, negative = cytotoxicity": "11.9% [at 35.3 µM]"},
      {"smiles": "Cc1c(N)c(=O)n(-c2ccccc2)n1C", "activity change, negative = cytotoxicity": "3.25% [at 35.3 µM]"},
      {"smiles": "CCCCN(CCC(=O)OCC)C(C)=O", "activity change, negative = cytotoxicity": "0.357%"},
      {"smiles": "CCOC(=O)c1ccccc1", "activity change, negative = cytotoxicity": "3.74%"},
      {"smiles": "CCCOC(=O)CC", "activity change, negative = cytotoxicity": "0.574%"},
      {"smiles": "OCCc1ccccn1", "activity change, negative = cytotoxicity": "14.8%"},
      {"smiles": "CC/C=C\\CCOC(C)OCC", "note": "(stereo not drawn)", "activity change, negative = cytotoxicity": "5.58% [at 35.3 µM]"},
      {"smiles": "CN(C)CCN(C)CCN(C)C", "activity change, negative = cytotoxicity": "-0.113%"},
      {"smiles": "O=C(O)CNC(=O)c1ccc(CO)o1", "activity change, negative = cytotoxicity": "-12.1%"},
      {"smiles": "CC(=O)N1C[C@H](O)C[C@H]1C(=O)O", "activity change, negative = cytotoxicity": "4.56% [at 35.3 µM]"}
    ]}
  ]
}
